# PubChem BioAssay AID651640 (Broad Institute, 2012)
# Several values for one entry are separate records, joined by “and”; a condition that tells them apart may be missing. Identical values can stand only once. Out of some 350,000 compounds screened, about 6,000 (1.7%) were called active. About 5% were inconclusive and are not listed. No stated cut-off is given here; in the data, active means CPE inhibition above about 20% (passing the limit was not always enough); inconclusive means no clear call, values can overlap the other calls; tested in BHK-21 cells. The list comes from a sample in which actives are over-represented; it also holds similar structures and randomly drawn compounds. Where a structure was tested more than once in an assay, its records may differ in their call.
# Test: inhibitors of DENV2 cytopathic effect, primary screen, cell-based, plate reader, single concentration (AID 651640);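 further: 0% = median of neutral control wells and 100% = median of positive control wells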
# Conditions: DENV2-infected cells, cytopathic effect rescue, at 9.99 µM, stronger effect = higher value
row,Compound,CPE inhibition
1,CCCC#Cc1ccc([C@@H]2[C@@H](C#N)N(C(=O)C3CCC3)[C@H]2CO)cc1,-3.76% (inactive)
2,C[C@H]1CN([C@@H](C)CO)C(=O)c2cc(/C=C/c3ccccc3)cnc2O[C@@H]1CN(C)C(=O)c1ccc(F)cc1,-7.53% (inactive)
3,CCC(=O)N1C[C@@H](O)COC[C@H]2O[C@H](CC(=O)NCC3CCCCC3)CC[C@@H]21,-3.58% (inactive)
4,Cc1cc(C(=O)NNC(=O)c2ccccc2O)c(C)o1,-2.62% (inactive)
5,CN1c2ccc(-c3cccc(C#N)c3)cc2[C@@H]2[C@@H](CCN2C(=O)NC2CCCCC2)[C@@H]1CO,-19.7% (inactive)
6,C[C@H]1CN([C@@H](C)CO)C(=O)Cc2cc(NC(=O)Nc3cccc4ccccc34)ccc2O[C@H]1CN(C)CC1CC1,2.69% (inactive)
7,C[C@@H]1CN([C@H](C)CO)C(=O)c2cc(NC(=O)Cc3ccccc3)ccc2O[C@@H]1CN(C)CC1CCCCC1,-0.335% (inactive)
8,C[C@H](CO)N1C[C@H](C)[C@H](CN(C)S(C)(=O)=O)Oc2ccc(NC(=O)c3ccncc3)cc2CC1=O,-1.49% (inactive)
9,COc1ccccc1NC(=O)N(C)C[C@H]1Oc2cc(Br)ccc2S(=O)(=O)N([C@H](C)CO)C[C@@H]1C,10.7% (inactive) and 3.12% (inactive)
10,Cc1ccc(S(=O)(=O)N2C[C@@H](C)[C@]3(C2)[C@H](O)[C@H](OC(=O)NCc2ccccc2)C[C@H]2C(=O)N(c4ccccc4)C(=O)[C@H]23)cc1,31.2% (active)
11,COc1ccc2c3c(n(C)c2c1)[C@@H](CO)N(C(=O)c1ccc(F)cc1)CC31CN(C(=O)c2ccc(F)cc2)C1,2.03% (inactive)
12,CN(C)CC(=O)N1[C@H](C(=O)NC2CCC2)[C@@H](CO)[C@@H]2Cn3c(ccc(-c4ccc(F)cc4)c3=O)[C@@H]21,2.93% (inactive)
13,Cn1cnc(S(=O)(=O)N2C[C@@H]3N[C@H](C2)C3c2ccc(-c3ccccc3F)cc2)c1 (stereo partly drawn),72.2% (active) and -4.36% (inactive)
14,COC(=O)[C@]12C[C@H](CC(=O)N3CCN(C(=O)C4CC4)CC3)C(=O)N(Cc3ccc4c(c3)OCO4)C1=C[C@H](C(C)(C)C)O[C@@H]2C,0.269% (inactive)
15,CCc1cnc(N2[C@H](C#N)[C@H](c3ccccc3-c3ccccc3C)[C@H]2CO)s1,6.09% (inactive)
16,Cc1cccc(C(=O)NC2CCN(CC(=O)Nc3cccc(Cl)c3)CC2)c1,39% (active)
17,C[C@@H]1CN([C@@H](C)CO)C(=O)Cc2cc(NC(=O)Cc3ccccc3)ccc2O[C@@H]1CN(C)C(=O)Nc1ccc2c(c1)OCO2,-7.53% (inactive)
18,O=C(C[C@H]1C[C@H](C(=O)N2CCOCC2)[C@@]2(CCC3CCCC3)c3[nH]c4ccc(Cl)cc4c3CCN2C1=O)NCc1ccco1,88.4% (active)
19,CNC[C@@H]1Oc2cc(C#CC3(O)CCCC3)ccc2S(=O)(=O)N([C@@H](C)CO)C[C@H]1C,12.4% (inactive)
20,CC1(Cc2cccc(C#N)c2)C(=O)Nc2ccc(-c3cccc(C(F)(F)F)c3)cc21 (stereo not drawn),94.5% (active)
21,CC(C)NC(=O)N(C)C[C@H]1Oc2c(NC(=O)Nc3ccc(F)cc3)cccc2C(=O)N([C@@H](C)CO)C[C@@H]1C,10.9% (inactive)
22,C=CCOc1c(CNn2cn[nH]c2=S)cccc1OC,-7.79% (inactive)
23,Cn1cnc(S(=O)(=O)N2C[C@@H]3N[C@H](C2)C3c2ccc(/C=C/c3ccccc3)cc2)c1 (stereo partly drawn),1.24% (inactive) and -2.99% (inactive)
24,CC(C)NC(=O)N(C)C[C@@H]1Oc2c(NC(=O)c3cnccn3)cccc2C(=O)N([C@@H](C)CO)C[C@@H]1C,-11.9% (inactive)

row,Compound,CPE inhibition
1,C[C@@H](O)C#Cc1ccc([C@@H]2[C@@H](CO)N3CCCCN(C(=O)c4ccc(F)cc4)C[C@@H]23)cc1,2.55% (inactive)
2,O=C(CN1CCC(NC(=O)Nc2ccccc2)CC1)Nc1cccc([N+](=O)[O-])c1,-9.16% (inactive)
3,CCC(=O)N(C)C[C@@H]1Oc2cc(-c3ccc(OC)cc3)ccc2S(=O)(=O)N([C@@H](C)CO)C[C@H]1C,-4.79% (inactive)
4,C[C@@H]1CN([C@@H](C)CO)S(=O)(=O)c2ccc(C#CC(C)(C)O)cc2O[C@H]1CN(C)C(=O)CN(C)C,14.1% (inactive)
5,O=C(C1CCC1)N1C[C@@H]2N[C@H](C1)C2c1ccc(-c2cncnc2)cc1 (stereo partly drawn),10.6% (inactive)
6,OC[C@H]1[C@H](c2ccc(-c3cccnc3)cc2)[C@H]2CN(Cc3ccccn3)CCCCN21,3.13% (inactive)
7,C[C@@H]1CN([C@@H](C)CO)C(=O)c2cc(C#CCc3ccccc3)cnc2O[C@@H]1CN(C)C(=O)C1CCOCC1,95.4% (active)
8,COc1ccc(CN(C)C[C@H]2OCCCC[C@H](C)Oc3ccc(NC(=O)Nc4ccc5c(c4)OCO5)cc3C(=O)N([C@H](C)CO)C[C@@H]2C)cc1,-3.02% (inactive)
9,N#C[C@H]1[C@H](c2ccc(C#Cc3ccc(F)cc3)cc2)[C@@H](CO)N1C(=O)C1CCCC1,22.7% (active)
10,CCCNC(=O)Nc1ccc2c(c1)OC[C@H](C)N(Cc1ccccc1)C[C@H](C)[C@H](OC)CN(C)C2=O,14.2% (inactive)
11,Cc1ccc(S(=O)(=O)Nc2ccc3c(c2)C(=O)N([C@@H](C)CO)C[C@@H](C)[C@@H](CN(C)Cc2ccncc2)O3)cc1,2.98% (inactive)
12,CCS(=O)(=O)N1CC2(CN(C(=O)c3ccc(F)cc3)[C@H](CO)c3c2c2ccc(OC)cc2n3C)C1,21.9% (active)
13,C[C@H]1CN([C@@H](C)CO)C(=O)c2c(c3ccccc3n2C)-c2ccccc2CO[C@H]1CN(C)Cc1ccc2c(c1)OCO2,-9.95% (inactive)
14,C/C=C/c1cnc2c(c1)C(=O)N([C@@H](C)CO)C[C@@H](C)[C@H](CN(C)C(=O)c1cnccn1)O2,-1.7% (inactive)
15,O=C(NC[C@H]1CC[C@@H]2[C@@H](CN2S(=O)(=O)c2ccccc2F)O1)C1CCCCC1,-10.6% (inactive)
16,CC(C)NC(=O)N1C[C@@H]2[C@H](c3ccccc31)[C@@H](CO)N2Cc1ccc(Cl)cc1,47.3% (active)
17,CC(C)CC(COCc1ccc(Cl)cc1)N1CCN(C(=O)c2ccc(C(F)(F)F)cc2)CCC1=O (stereo not drawn),49.9% (active)
18,O=C(Nc1ccc2c(c1)[C@@H]1C[C@H](CC(=O)N3CCOCC3)O[C@@H](CO)[C@@H]1O2)C1CCOCC1,14.6% (inactive)
19,C[C@@H]1CN([C@H](C)CO)C(=O)c2cc(C#CCC3CCCC3)cnc2O[C@H]1CN(C)Cc1ccccn1,15.8% (inactive)
20,COCC(=O)Nc1ccc2c(c1)[C@H]1C[C@H](CC(=O)OC)O[C@@H](CO)[C@H]1O2,-10.3% (inactive)
21,C[C@@H]1CN([C@@H](C)CO)C(=O)c2cc(NC(=O)Nc3cccc4ccccc34)ccc2O[C@@H]1CN(C)C(=O)NC1CCCCC1,-3.76% (inactive)
22,C[C@@H]1CN([C@@H](C)CO)C(=O)c2cc(NC(=O)Nc3ccc(C(F)(F)F)cc3)ccc2O[C@@H](C)CCCCO[C@H]1CN(C)C(=O)CCCN(C)C,-0.11% (inactive)
23,O=C(C1CCOCC1)N1CC(=O)N2[C@H](CO)[C@H](c3ccc(C#CC4CCCCC4)cc3)[C@H]2C1,-10.5% (inactive)
24,Cc1ccc(C(=O)Oc2ccc(C(=S)N3CCOCC3)cc2)cc1,12.3% (inactive)
